# Bioassay records as filed in PubChem BioAssay.
# Sampled rows, rich in hits. Any-hit rate of the full collection: about 27%.
# sEH inhibitor: soluble epoxide hydrolase inhibitors, primary screen, biochemical, human sEH; recombinant human sEH enzymatic activity assay; inhibition, % at 2 µM; 91,000 compounds, 0.34% hits; in the data active = inhibition above about 80%
# Target sequence (P34913 whole entry, looked up): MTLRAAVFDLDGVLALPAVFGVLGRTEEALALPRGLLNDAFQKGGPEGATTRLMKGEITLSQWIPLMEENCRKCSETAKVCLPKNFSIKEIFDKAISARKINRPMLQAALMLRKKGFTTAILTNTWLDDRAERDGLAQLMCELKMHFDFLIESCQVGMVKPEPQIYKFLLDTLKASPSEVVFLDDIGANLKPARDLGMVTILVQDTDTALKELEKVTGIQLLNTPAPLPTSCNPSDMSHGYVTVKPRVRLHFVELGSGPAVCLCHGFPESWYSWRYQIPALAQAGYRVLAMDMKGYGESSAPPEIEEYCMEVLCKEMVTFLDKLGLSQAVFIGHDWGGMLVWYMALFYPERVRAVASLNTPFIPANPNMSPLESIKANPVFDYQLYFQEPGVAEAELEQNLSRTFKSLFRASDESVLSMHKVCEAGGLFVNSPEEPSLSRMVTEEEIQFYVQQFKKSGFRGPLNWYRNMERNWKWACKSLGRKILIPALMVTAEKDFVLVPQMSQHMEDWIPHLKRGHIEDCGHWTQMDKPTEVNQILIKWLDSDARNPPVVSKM
# CYP2C19 inhib: blockers of cytochrome P450 2C19 activity – biochemical, luminescence, ADME assay, primary screen; CYP2C19 Supersomes, luciferin-H EGE luminescence, 30 min; inhibition, % at 5 µM; 96,000 compounds, 21% hits; P33261;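 active = CYP2C19 inhibition above a set limit at 5 µM in the primary screen, cut at about 50% in these data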;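 also: plate controls were negative control wells for no effect and 2.5 mM tranylcypromine positive control for full effect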
# CYP2C9 inh: blockers of cytochrome P450 2C9 activity – biochemical, luminescence, ADME assay, primary screen; CYP2C9 Supersomes, luciferin-H conversion; inhibition, % at 5 µM; 96,000 compounds, 20% hits; P11712;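 active = blocking of liver enzyme CYP2C9 beyond about 50% at 5 µM, limit read from the data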
# sEH activator: soluble epoxide hydrolase activators, primary screen, biochemical, human sEH | Bifunctional epoxide hydrolase 2 (Homo sapiens), P34913 | AID 717, 2007 | activation, % at 2 µM | purified human sEH enzymatic activity, activator screen | 91,000 compounds, 0.04% hits; in the data active = activation above about 37%
# CYP2C19 act: human CYP2C19 activators, primary screen, biochemical, luminescence. Cytochrome P450 2C19 (Homo sapiens), P33261. 96,000 tested, under 10 active. activation factor at 5 µM. AID 1025, 2008. recombinant CYP2C19, luciferin-H EGE luminescence; active compounds read high; 0 = fully inhibited enzyme, 1 = untreated enzyme;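 active = activation factor of at least 2 at 5 µM in the primary screen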;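 also: 0 = wells with 2.5 mM tranylcypromine and 1 = vehicle-only wells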
# CYP2C9 activ: human CYP2C9 activators, primary screen, biochemical, luminescence. activation factor at 5 µM. 96,000 compounds, 1.4% hits. AID 1024, 2008. recombinant CYP2C9, luciferin-H conversion; active compounds read high; factor 1 = untreated enzyme, 0 = blocked. Cytochrome P450 2C9 (Homo sapiens), P11712;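 active = activation factor of 2 or more for CYP2C9 at a 5 µM dose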;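 also: 0 = sulfaphenazole-blocked wells and 1 = vehicle-only wells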
# * hit, by the source's call; nt = no result given.
SMILES,sEH inhibitor,CYP2C19 inhib,CYP2C9 inh,sEH activator,CYP2C19 act,CYP2C9 activ
Cc1ccc(-n2c(=O)[nH]cc(C(=O)Nc3ccc4c(c3)OCO4)c2=O)cc1C,nt,-16,-38,nt,1.2,1.4
Cc1ccc(-n2c3c(c(=O)[nH]c2=S)C(C(F)(F)F)(C(F)(F)F)NC(=O)N3)cc1,4,-6,54*,-4,1.1,0.5
Cc1ccc(OCC(=O)Nc2ccc(F)cc2)cc1C,6,nt,nt,-2,nt,nt
O=C(c1cccc(S(=O)(=O)N2CCCC2)c1)c1nnc(-c2ccncc2)o1,5,78*,90*,-5,0.2,0.1
Cc1[nH]n(-c2ccc(Cl)cc2)c(=O)c1C=Nc1ccc(S(=O)(=O)N2CCOCC2)cc1,6,-2,14,-6,1,0.9
CCOc1cc(C2CC(=O)c3c(ccc4ccccc34)N2)ccc1O (stereo not drawn),24,24,65*,-22,0.8,0.3
COC(=O)c1ccccc1NC(=O)CSc1nc(O)cc(=O)n1C1CCCC1,0,28,74*,3,0.7,0.3
COc1cccc(-c2nc(-c3ccccc3)no2)c1,-4,2,-3,9,1,1
COCCNC(=O)c1onc(CSc2cccc(Cl)c2)c1C(=O)O,5,-16,14,-4,1.2,0.9
O=C(Cc1ccccc1)NCCSCc1ccco1,1,31,-2,1,0.7,1
Cc1ccc(S(=O)(=O)NCC(c2cccnc2)N(C)C)cc1 (stereo not drawn),7,61*,7,-4,0.4,0.9
CC(C)OCCCN1CN(S(=O)(=O)c2cccc(Cl)c2)c2nc3ccccc3nc21,-9,54*,81*,13,0.5,0.2
CC1(c2cccs2)CC(c2cccs2)=C(C#N)C(=O)N1 (stereo not drawn),-8,79*,-57,6,0.2,1.6
COC(=O)c1cc(NC(=O)Cc2ccc(OC)c(OC)c2)cc(C(=O)OC)c1,-8,12,82*,6,0.9,0.2
CCn1c(CSc2nc3ccccc3s2)nnc1SCC(=O)c1ccc2c(c1)OCCO2,8,nt,nt,-7,nt,nt
CC(C)CN(CC(C)C)c1nc(N)c(C#N)c(CC#N)c1C#N,12,69*,86*,-10,0.3,0.1
COc1ccc(Cc2nnc(NC(=O)Cn3cnc4c3c(=O)n(C)c(=O)n4C)s2)cc1,15,nt,nt,-13,nt,nt
CS(=O)(=O)N(CC(=O)Nc1cccc(F)c1)c1cccc([N+](=O)[O-])c1,4,26,61*,-5,0.7,0.4
O=C(COC(=O)c1cccs1)NCCN1C(=O)CSC1=O,nt,63*,-32,nt,0.4,1.3
O=C(OCC#CCSc1nc2ccccc2o1)c1cc2ccccc2o1,13,nt,nt,-8,nt,nt
COc1ccc(CCNC(=O)CSc2nnc(Cn3c(=O)sc4ccccc43)n2C)cc1OC,-15,5,-4,12,0.9,1
COc1cccc(-c2nnc(NC(=O)c3ccc(S(=O)(=O)N4CC(C)OC(C)C4)cc3)o2)c1 (stereo not drawn),14,8,-18,-14,0.9,1.2
Cc1cc(=O)oc(C)c1C(=O)N1CCN(C(c2ccccc2)c2ccccc2)CC1,3,40,36,-4,0.6,0.6
OCn1ncn(-c2ccccc2)c1=S,-6,11,8,6,0.9,0.9
COc1cccc(C2CC(=O)N3CN(c4cccc(Cl)c4C)CSC3=C2C#N)c1OC (stereo not drawn),11,8,97*,-12,0.9,0
SMILES,sEH inhibitor,CYP2C19 inhib,CYP2C9 inh,sEH activator,CYP2C19 act,CYP2C9 activ
N#Cc1c(NC(=O)CSc2n[nH]c(Cc3ccccc3)n2)oc(-c2ccccc2)c1-c1ccccc1,-5,91*,99*,5,0.1,0
c1ccc(-c2c(-c3ccccc3)n(Cc3ccco3)c3ncnc(NCCCn4ccnc4)c23)cc1,-4,100*,100*,2,0,0
CC(c1ccco1)N(C(=O)Nc1ccc(Cl)cc1)c1ccccn1 (stereo not drawn),18,85*,56*,-16,0.2,0.4
CCn1c(SCC(=O)NC2CCCc3ccccc32)nnc1-c1cccs1 (stereo not drawn),nt,19,43,nt,0.8,0.6
CN(C)c1ccc(C2OC(=O)C3(CCCC3)C(=O)C2(C)C)cc1 (stereo not drawn),-15,16,-8,15,0.8,1.1
Cc1cc(-c2ccccc2)n2ncc(C#N)c2n1,nt,7,-10,nt,0.9,1.1
O=[N+]([O-])c1ccc(Sc2nccn2Cc2ccccc2)c([N+](=O)[O-])c1,15,51*,35,-17,0.5,0.6
COc1cccc(CSc2nnc(CSc3nc4nc(C)cc(C)n4n3)s2)c1,-2,98*,44,3,0,0.6
Cc1coc2c1c(C)cc1oc(=O)c(Cc3ccccc3)c(C)c12,-15,53*,10,14,0.5,0.9
COc1ccc(C2=Nn3c(nnc3-c3ccncc3)SC2)cc1,-5,34,56*,4,0.7,0.4
COCCNC(=S)N/N=C(\C)c1ccc(-n2ccnc2)cc1,2,99*,100*,1,0,0
Cc1occc1-c1nnc(SCC(=O)Nc2ccccc2)n1C(C)c1ccccc1 (stereo not drawn),nt,89*,96*,nt,0.1,0
CC(C)(C)NC(=O)CSc1nnc(-c2ccncc2)n1Cc1ccccc1,1,80*,50*,-4,0.2,0.5
Cc1ccc(C(=O)C2C(=O)c3ccccc3C2=O)cc1,-9,13,77*,8,0.9,0.2
CCCOC(=O)c1c(N)sc2c1CCC2,-5,43,50*,5,0.6,0.5
CCCCOc1cccc(C(=O)N(Cc2cccs2)C2CCS(=O)(=O)C2)c1 (stereo not drawn),2,20,15,-3,0.8,0.8
COC(=O)[C@H](C)NC(=O)Nc1cc(Cl)ccc1C,-8,47,38,7,0.5,0.6
Cc1[nH]nc2c1C(c1cccnc1)N(c1ccc(Br)cc1)C2=O (stereo not drawn),14,nt,nt,-16,nt,nt
Cc1cc(N2C(=O)CC(C(C)c3ccccc3)C2=O)no1 (stereo not drawn),16,nt,nt,-13,nt,nt
Cc1occc1C(=O)NCCc1cccc(Cl)c1,15,92*,64*,-16,0.1,0.4
C=CCOc1ccc2c(c1)c(S(=O)(=O)c1ccc(C)cc1)cn2COC,-12,89*,37,10,0.1,0.6
O=C(CCc1nc(-c2ccccc2F)no1)NCCc1ccccc1Cl,7,80*,56*,-5,0.2,0.4
O=C(COC(=O)CC1CCCC1)Nc1cc2c(cc1Cl)C(=O)c1ccccc1C2=O,4,61*,42,-5,0.4,0.6
